The structures appear in SMILES notation. The campaign covered roughly 69,000 compounds. About 8,600 (12%) showed an effect of 50% or more. This excerpt belongs to a sample that is enriched for strong results.

This test concerns Plasmodium berghei. The test can be described thus: Screen against P. berghei liver stage (PbLuc), transformed with Luciferase, at 10uM. The settings on record: tested at 10 uM. It counts as functional, HepG2.
On to `CC(C)C1CN(C(=O)c2ccc(C(N)=O)cc2)CCS1` (centres undefined), for which the INHIBITION amounted to 0.139%. Then `COc1cc(C(=O)Nc2c(C)noc2C)ccc1C`, with 18.6%; and `CN(C)C(=O)Cn1cc(C(=O)N2CCCc3cccc(F)c32)nn1`, with 28.6%. For the compound `Cn1ncc2c1CCCC2NCc1cccc(OC2CCCC2)c1` (centres undefined), the INHIBITION is recorded as 50.5%. As to `COc1cc(/C=C/c2ncc(C(=O)O)s2)cc(Cl)c1OC`, the INHIBITION is listed as 41.5%. On to `CN(Cc1nnc(C2CC2)n1C)C(=O)c1ccnc(OC2CCC2)c1`, for which the INHIBITION is -13.4%. For the compound `Cc1cc(C)nc(NC2CCCN(CCCc3ccccc3)C2)n1` (centres undefined), the INHIBITION is reported as 31.1%.

For the compound `Cc1cc(-c2cnc(N3CCNC(=O)C3)nc2-c2cccnc2C)on1`, the INHIBITION is on record as 39.2%. Then `CC(CNC(=O)c1cnc[nH]1)Oc1ccc(Cl)cc1` (centres undefined), with 20.9%; and `CC(C)c1nc(CN(C)C(=O)c2ccc3c(c2)OCC(=O)N3)cs1`, with -19.9%. As for `c1ccc(-c2noc(CN3CCc4cncnc4C3)n2)nc1`, the INHIBITION was found to be 72.9%.

In the case of `O=C(O)c1cncc(Cc2ccccc2F)c1`, the INHIBITION was determined as -8.58%. Then `Cc1ncsc1C(=O)NC1CCN(CCCC#N)CC1`, with 33.7%. Then `CCOCCOc1ccccc1C(=O)N1CCCC(c2ncc[nH]2)C1` (centres undefined), with -7.35%. Then `Cc1cc(C2CCCN(CCc3ccccn3)C2)n[nH]1` (centres undefined), with -0.0706%; and `CCN(C(=O)COC)C(c1ccc(Cl)cc1)c1ccccn1` (centres undefined), with 44.9%; and `O=C(NCc1ccc(F)cc1)NCC(O)(c1ccco1)C1CC1` (centres undefined), with 66.9%.

For the compound `Cc1nc(C)n(CC2CCCCN2CC(=O)NC(C2CC2)C2CC2)n1` (centres undefined), the INHIBITION is given as -24.2%.

On to `CC(C)CN1CCN(C(=O)CCn2cccn2)CC1`, for which the INHIBITION is 2.4%. Then `Cc1nn(C)c2nc(N3CCN(Cc4nccn4C)CC3)sc12`, with 37.6%; and `CN(C)[C@@H]1CCN(C(=O)Cc2ccc(F)cc2)[C@H]1Cc1ccncc1`, with 15.9%; and `Cc1cc(N)nc(C2(C)CCCN2C(=O)c2cnccn2)n1` (centres undefined), with 17.1%. Then `O=C(COC1CCCC1)NCc1ccc(O)c(F)c1`, with -16.4%. Then `CC(=O)CSc1sc2c(O)cc(=O)[nH]c2c1C(N)=O`, with 26%. Take `COCC1CN(CCOc2ccc(Cl)cc2)Cc2c1cnn2C` (centres undefined): the INHIBITION worked out at 53.9%. For the compound `COCCN1CCN(CCCS(=O)(=O)N(C)C)CC1C` (centres undefined), the INHIBITION turned out to be 66.7%.

As to `O=C1CN(c2ccc(CNC(=O)NCc3ccoc3)cc2)CCN1`, the INHIBITION is -22.9%.

Take `Cc1ccc(CN2CC[C@H]3CO[C@H](CN4CCCC4)[C@H]3C2)o1`: the INHIBITION is 7.7%. Regarding `Cc1cc(CN(C)C(=O)NC2CCN(c3ncccn3)CC2)no1`, the INHIBITION is 27.1%. Then `CC(C)OCCCNC(=O)CN1CCN(c2nccs2)C(C)C1` (centres undefined), with -27.5%; and `O=C1CC2(CCN(CC3CCOC3)CC2)c2ccccc2N1CC1CC1` (centres undefined), with 9.97%; and `Cn1ccc(C(=O)N2CCCCC23CC(=O)N(Cc2ccccc2)C3)n1` (centres undefined), with -52.9%. For `CCN(C)Cc1cccc(CNC(=O)CSCc2ccncc2)c1`, the INHIBITION turned out to be 35.4%. Then `c1cc(CNCC2CNc3ccnn3C2)cc(N2CCCCC2)n1` (centres undefined), with 37%; and `CN(C)C(=O)CCCn1ccc(NC(=O)NCc2cccc(F)c2)n1`, with 13.8%; and `OCCC1(NCc2ccc(-n3cccn3)cc2)CCOCC1`, with 12%. On to `Cc1nnc2n1CCN(Cc1ncc(-c3ccccc3)o1)C2`, for which the INHIBITION came to -25.4%. Then `O=C(CCc1ccccn1)NC1CCCN(C2Cc3ccccc3C2)C1` (centres undefined), with 51.1%. Then `O=C(CCc1ccsc1)NCc1ccnc(OC2CCOCC2)c1`, with -8.91%. Then `CCc1nc(C)c(C(=O)NCCN2CCCC2)s1`, with -19.9%. For the compound `CN(C)C(=O)N1CCN(C(=O)c2ccn3ccnc3c2)CC1`, the INHIBITION was found to be 7.97%. `Cc1cc2c(=O)n3c(nc2s1)CCN(Cc1ccncc1)CC3`: the INHIBITION is given as 58.6%. With `CCc1ncncc1C(=O)N1CCN(Cc2cscn2)CC1`, the INHIBITION was determined as 15.5%. Then `Cc1cnn(CC2CN(CCCS(C)(=O)=O)CCO2)c1` (centres undefined), with -12.1%.

Take `O=C1NC2(CCN(CC3CC3)CC2)CC1c1ccccc1` (centres undefined): the INHIBITION came out at 52.6%. For the compound `CN1CCN(C(=O)Cc2ccc(S(=O)(=O)C(F)F)cc2)CC1`, the INHIBITION is recorded as 39.6%. Then `CC(C)(C(=O)NCC1CCN(Cc2cccnc2)C1)c1ccccc1` (centres undefined), with 6.66%; and `CSc1nccc(N2CCC(=O)N(CC3CC3)C(C(C)C)C2)n1` (centres undefined), with 7.43%; and `Cc1cc(NCCOCCS(C)(=O)=O)nc2ccccc12`, with 46.6%. Turning to `Cc1ccc(F)c(NCc2ccc(C(=O)N(C)C)[nH]2)c1`, the INHIBITION turned out to be -17.9%. Regarding `COCC(=O)NCC1Cn2nnc(-c3ccncc3)c2CO1` (centres undefined), the INHIBITION is listed as -4.02%.

With `COc1cccc(CN2CCCCC2c2n[nH]cc2-c2cc(C)no2)c1` (centres undefined), the INHIBITION is 25.8%.

Regarding `CCCN(CC)C(=O)c1ncn2c1CN(C)S(=O)(=O)c1ccccc1-2`, the INHIBITION is -49.7%.

For the compound `Cc1noc(C)c1CN1CCN(CC2CC2)c2ncccc2C1`, the INHIBITION came out at 47.2%. Regarding `CO[C@H]1CC[C@H]2[C@H]1OCCN2Cc1ccc(F)cc1`, the INHIBITION amounted to -40.9%. Then `Cc1ccc(S(=O)(=O)NCC2CNCCOC2)cc1Cl` (centres undefined), with -95.7%; and `COc1ccc(C(=O)C2CCCN(Cc3ccccc3O)C2)c(OC)c1` (centres undefined), with -20.5%; and `CN(C)C(=O)CNS(=O)(=O)c1cc(Br)ccc1F`, with 42.4%. Then `Cc1cnn(CC2CCCCN2C(=O)c2ccc(NC3CC3)nc2)c1` (centres undefined), with 42.45%; and `CC(=O)N1CCCC(C(=O)NCCc2ccc(F)c(Br)c2)C1` (centres undefined), with 9.72%. As to `CCCN1CCC(NC(=O)c2csc(C)c2C)CC1`, the INHIBITION amounted to 64.4%. On to `COCC(=O)NCc1cc(=O)n2c(n1)CN(Cc1ccccc1)CCC2`, for which the INHIBITION is 25.8%. On to `CC(C)CCN(C(=O)CCn1cc(S(N)(=O)=O)cn1)C1CC1`, for which the INHIBITION was determined as 11.4%. `CO[C@@H]1CCN(S(=O)(=O)c2cn(C)cn2)[C@H]1Cc1ccncc1`: the INHIBITION was determined as 39.4%. Then `c1cnc(NCC2Cn3nnc(-c4ccsc4)c3CO2)nc1` (centres undefined), with 45.1%. Then `CCNc1cc2c(nn1)CCN(C(=O)c1ccoc1)C2`, with 39.2%; and `CC(C)CN1CCCn2nc(CNC(=O)CN3CCOC3=O)cc2C1`, with 7.92%; and `COC[C@@H]1CCC[C@@]12CN(Cc1ccc(C)s1)CCO2`, with 14.1%. On to `Cn1nc(CNC(=O)c2cccc(C(F)(F)F)c2)c2c1CCOC2`, for which the INHIBITION is recorded as 15.9%. As to `Cc1nonc1OCCNc1ncnc2sc3c(c12)CCNC3`, the INHIBITION is 6.94%. Then `COCCC(=O)N1CCC2(COCc3cnc(N(C)C)nc32)C1` (centres undefined), with 53.2%; and `CN(Cc1cccc(F)c1)C(=O)c1cc2c([nH]c1=O)CCCC2=O`, with 8.535%. As to `CNS(=O)(=O)c1ccc(C(=O)Nc2ccc3c(c2)C(=O)NC3)cc1`, the INHIBITION is recorded as -5.26%.

Regarding `COc1ncc(Cl)c(NCc2ccc([S+](C)[O-])cc2)n1` (centres undefined), the INHIBITION was determined as 61.1%.

On to `CC(CN1CCCC1=O)NC(=O)Nc1cccnc1-n1cccn1` (centres undefined), for which the INHIBITION is listed as 4.66%. Then `Cc1ccc(CN2CCCC3(CCC(=O)N3)CC2)s1` (centres undefined), with -19.6%; and `O=C(c1ccncc1)N1CCc2ncnc(C3CCOC3)c2CC1` (centres undefined), with 49.7%.

Turning to `Cc1nnsc1-c1nnc2sc(C(C)C)nn12`, the INHIBITION stood at 12.5%. Turning to `Cc1nnc(N2CC[C@H]3O[C@H](C(=O)NCc4ccccn4)CC[C@H]32)s1`, the INHIBITION is 21.8%. Then `CC(NCc1ccncc1)c1cc2c(cc1Br)OCCO2` (centres undefined), with 53.9%.

For the compound `Cc1nc2ccccc2n1Cc1cc(C(=O)N2C[C@@H](C)O[C@@H](C)C2)no1`, the INHIBITION is 74%. `CCN(Cc1ccoc1)C(=O)c1ccc(C)c(S(N)(=O)=O)c1`: the INHIBITION is -2.97%. For the compound `Cc1cc(NCC2CCN(c3ccccc3)C2)n2ncnc2n1` (centres undefined), the INHIBITION is 78.9%.

Consider `Cc1ccc2c(c1)[C@@H](CC(=O)N1CCN(C)CC1)CCO2`, for which the INHIBITION was -12.2%. Then `COc1cccc2c1OCC(Cc1cc(C(=O)N3CCCC3)ccn1)C2` (centres undefined), with 57.2%. Turning to `CS(=O)(=O)NCc1cncc2c1CCN(CC1CCOC1)C2` (centres undefined), the INHIBITION is listed as 53.4%. Then `Cc1nn(C)c(Cl)c1C1CCCN1CC(=O)NC1CCCCC1` (centres undefined), with 14.7%; and `Cc1c(CC(C#N)C(=O)Nc2cccc(O)c2)cnn1C` (centres undefined), with 20.4%; and `OC(CN1CCN(Cc2cc(F)ccc2F)CC1)C1CC1` (centres undefined), with -6.11%. As to `COc1ccc(-n2ncc3c2NC(=O)CSC3C(C)C)cc1` (centres undefined), the INHIBITION is given as 5.51%. Turning to `O=C(c1cnc(Nc2ccccc2)nc1)N1CCS(=O)(=O)CC1`, the INHIBITION was 27.4%.

On to `CCN1C(=O)CCCC12CCCN(C(=O)c1sccc1C)C2` (centres undefined), for which the INHIBITION worked out at -17.1%. With `COc1nc2ccccc2cc1CN1CCC(CNS(C)(=O)=O)C1` (centres undefined), the INHIBITION was 7.15%. Regarding `CCc1ccc(CN2CCC3(CC2)CN(c2cnn(C)c2)C(=O)CO3)o1`, the INHIBITION is given as 34.4%. In the case of `CCc1nn(C)c(Cl)c1CN1CCC(Cc2nncn2C)CC1`, the INHIBITION is -7.25%. Then `COCCN1CCC2(CC1)CN(C(=O)c1cccs1)CCO2`, with -23.3%.

`CC(CO)(NC(=O)NCc1ccc(Br)s1)C1CC1` (centres undefined): the INHIBITION came out at -12.7%.

Take `CN1CCOC(CNCCCOc2ccc(C#N)cc2)C1` (centres undefined): the INHIBITION is recorded as -89.9%. Consider `CN(CC(=O)N1CCC(OCc2cccnc2)CC1)c1ccccc1`, for which the INHIBITION is 5.91%.
